# Data from PubChem BioAssay (NCATS).
# Several values for one entry are separate records, joined by “and”; a condition that tells them apart may be missing. Identical values can stand only once. Results filed as inconclusive are left out. A call without a number means that no potency is given here. Activity calls are given as the source filed them. Unless noted, the call rests on the fitted dose curve.
# Tests used:
# [1] = Cytotoxicity counterscreen for inhibitors of SARS-CoV-2 cell entry (AID 1645845); further: nearly all actives have a fitted effect of over 50% in size; further: potency means the concentration at half of the fitted maximal effect
# In short: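 Counterscreen run in the same HEK293-ACE2 line as the pseudotyped-particle entry assay, without particles. Viability after 48 h at 37 C was read as ATP luminescence, scaled between cell-containing and cell-free wells.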
# [2] = Primary qHTS to identify inhibitors of SARS-CoV-2 cell entry (AID 1645846); conditions: activity change, negative = inhibition: at 57.1 µM (top of the series) unless noted; further: nearly all actives have a fitted effect of over 45% in size; further: potency means the concentration at half of the fitted maximal effect
# In short: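 HEK293-ACE2 (Expi293F, stable hACE2), 1500 cells/well, o/n 37C; cpd 23 nL pin, 1 h; MLV-PP w/ SARS-CoV-2-S (Wuhan-Hu-1, Δ19 C-term); 48 h 37C; Bright-Glo luminescence; normalized vs S-PP and bald PP.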
# [3] = biological target: Calcium and integrin-binding protein 1 (Homo sapiens) (UniProt Q99828); assay: Primary qHTS for Identification of Calcium Integrin Binding Protein 1 (CIB1) Competitor (AID 1508620; active means well fitted curve in the direction sought with a large enough effect; an effect the other way counts as inactive or inconclusive; further: potency means the concentration at half of the fitted maximal effect;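 on activity change, negative = inhibition: GST tagged CIB1 binding a fluorescein labelled alphaIIb integrin peptide tracer; top concentration of the series differs between compounds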)
# In short: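 Fluorescence polarization competition: GST-tagged CIB1 (1 uM final) preincubated with compound 15 min at room temperature, then FITC-labelled alphaIIb peptide (100 nM final) added. After 15 min at room temperature, polarization read at Ex 480/Em 540.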
# [4] = Primary qHTS for small molecule stabilizers of the endoplasmic reticulum resident proteome: Secreted ER Calcium Modulated Protein (SERCaMP) assay (AID 1508630; active means well fitted curve in the direction sought with a large enough effect; an effect the other way counts as inactive or inconclusive)
# In short: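 The SH-SY5Y reporter protocol was run at 3 concentrations up to 38.3 uM (primary) or 11 concentrations (follow-up): 16 h compound, 100 nM thapsigargin for 4 h, then extracellular luciferase luminescence.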
# [5] = Primary qHTS for inhibitors of La Crosse Virus (LACV) - induced cell death in SH-SY5Y cells (AID 1508616; active means well fitted curve in the direction sought with a large enough effect; an effect the other way counts as inactive or inconclusive;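 further: top concentration of the series differs between compounds; higher means more rescue of cells from virus-induced death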)
# In short: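 Screening measures cell viability in LACV-infected SH-SY5Y cultures. Compound was added before virus (0.01 MOI), and ATP was detected by luminescence 6 days later.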
# [6] = A High-Content qHTS Against Drug Library for the Identification of Small Molecules that Inhibit DYT1 Early Onset Primary Dystonia-Associated Cell Pathology (AID 1645839)
# In short: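 Cells were seeded and left for 24 h, then dosed with compound alongside tetracycline induction of mutant EGFP-TorsinA. They were incubated for 48 h, fixed in 4% paraformaldehyde, permeabilized and imaged for mislocalization (%pathology) and cell count.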
# [7] = biological target: Cytochrome P450 2D6 (Homo sapiens) (UniProt P10635); assay: Cytochrome P450 family 2 subfamily D member 6 (CYP2D6) small molecule antagonists: luciferase biochemical (cell-free) qHTS assay (AID 1645840; active means well fitted curve in the direction sought with a large enough effect in the repeat runs; an effect the other way counts as inactive or inconclusive; further: nearly all actives have a fitted effect of over 55% in size; further: potency means the concentration at half of the fitted maximal effect)
# In short: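 P450-Glo CYP2D6 system: proluciferin substrate converted by enzyme to luciferin, read by luminescence proportional to activity. Enzyme-substrate mix with compound 10 min at room temperature, then NADPH regeneration 1 h before detection reagent.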
# [8] = biological target: Cytochrome P450 2C9 (Homo sapiens) (UniProt P11712); assay: Cytochrome P450 family 2 subfamily C member 9 (CYP2C9) small molecule antagonists: luciferase biochemical (cell-free) qHTS assay (AID 1645842; active means well fitted curve in the direction sought with a large enough effect in the repeat runs; an effect the other way counts as inactive or inconclusive; further: nearly all actives have a fitted effect of over 55% in size; further: potency means the concentration at half of the fitted maximal effect)
# In short: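 P450-Glo CYP2C9 system: proluciferin substrate with enzyme in mix containing 0.4% BSA, 10 min at room temperature, then NADPH regeneration solution added and incubated 1 h at 37C. Detection reagent stopped reaction; luminescence read after 20 min as RLU.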
# [9] = Confirmatory qHTS to identify inhibitors of SARS-CoV-2 cell entry (AID 1645844); further: potency means the concentration at half of the fitted maximal effect; nearly all actives have a fitted effect of over 45% in size
# In short: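 HEK293-ACE2, overnight seeding; cpd 1 h, 37C/5% CO2; + SARS-CoV-2-S MLV PP (Wuhan-Hu-1, ΔC19); 48 h; Bright-Glo luminescence. Data normalised to S PP and bald PP wells.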
# [10] = biological target: Calcium and integrin-binding protein 1 (Homo sapiens) (UniProt Q99828); assay: Validation qHTS for Identification of Calcium Integrin Binding protein 1 (CIB1) Competitor (AID 1508618; active means well fitted curve in the direction sought with a large enough effect; an effect the other way counts as inactive or inconclusive; further: potency means the concentration at half of the fitted maximal effect)
# In short: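 CIB1-GST (1 uM final) incubated 15 min at room temperature with compounds (up to 114 uM), then FITC-labelled alphaIIb peptide (100 nM) added. FP read (Ex 480/Em 540) after 15 min, pH 7.4 buffer containing 5 mM CaCl2.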
# [11] = biological target: Calcium and integrin-binding protein 1 (Homo sapiens) (UniProt Q99828); assay: Confirmatory qHTS for Identification of Calcium Integrin Binding Protein 1 (CIB1) Competitor (AID 1508617; active means well fitted curve in the direction sought with a large enough effect; an effect the other way counts as inactive or inconclusive; further: nearly all actives have a fitted effect of over 65% in size)
# In short: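 Compounds at up to 114 uM final met 1 uM GST-tagged CIB1 for 15 min at room temperature (HEPES pH 7.4, 5 mM CaCl2). FITC-labelled alphaIIb peptide, 100 nM, added; polarization read after 15 min more.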
# [12] = Counterscreen qHTS for small molecule stabilizers of the endoplasmic reticulum resident proteome: GLuc-NoTag assay (AID 1508627; active means well fitted curve in the direction sought with a large enough effect; an effect the other way counts as inactive or inconclusive;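 further: SH-SY5Y cells given compound then 100 nM thapsigargin to empty ER calcium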)
# In short: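 Counterscreen line: SH-SY5Y-GLuc-NoTag. Seed, 5 h; compound, 19 h; thapsigargin 100 nM, 4 h; 37C/5% CO2. Readout: secreted GLuc luminescence, coelenterazine 0.07x final, no lysis.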
# [13] = Confirmatory qHTS for small molecule stabilizers of the endoplasmic reticulum resident proteome: Secreted ER Calcium Modulated Protein (SERCaMP) assay (AID 1508628; active means well fitted curve in the direction sought with a large enough effect; an effect the other way counts as inactive or inconclusive; further: potency means the concentration at half of the fitted maximal effect; nearly all actives have a fitted effect of over 40% in size)
# In short: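 GLuc-SERCaMP-expressing SH-SY5Y cells, pretreated 16 h with compound, are challenged with thapsigargin to empty ER calcium stores; after 4 h, coelenterazine is added directly to the medium and luminescence is imaged.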
# Cytochrome P450 2C9 (Homo sapiens), sequence (P11712 whole entry, looked up): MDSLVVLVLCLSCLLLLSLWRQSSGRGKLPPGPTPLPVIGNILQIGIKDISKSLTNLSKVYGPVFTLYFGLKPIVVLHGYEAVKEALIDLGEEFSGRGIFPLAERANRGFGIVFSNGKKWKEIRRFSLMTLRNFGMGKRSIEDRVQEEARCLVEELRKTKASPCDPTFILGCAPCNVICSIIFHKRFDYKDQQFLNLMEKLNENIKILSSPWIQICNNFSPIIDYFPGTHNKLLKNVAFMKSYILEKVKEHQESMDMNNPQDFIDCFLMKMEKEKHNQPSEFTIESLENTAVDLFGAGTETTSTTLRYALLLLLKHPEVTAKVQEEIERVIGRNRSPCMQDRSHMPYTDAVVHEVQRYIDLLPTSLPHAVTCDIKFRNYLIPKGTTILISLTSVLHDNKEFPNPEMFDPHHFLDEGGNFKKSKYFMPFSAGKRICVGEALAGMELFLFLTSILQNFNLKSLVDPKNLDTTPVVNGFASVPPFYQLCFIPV
# Cytochrome P450 2D6 (Homo sapiens), sequence (P10635 whole entry, looked up): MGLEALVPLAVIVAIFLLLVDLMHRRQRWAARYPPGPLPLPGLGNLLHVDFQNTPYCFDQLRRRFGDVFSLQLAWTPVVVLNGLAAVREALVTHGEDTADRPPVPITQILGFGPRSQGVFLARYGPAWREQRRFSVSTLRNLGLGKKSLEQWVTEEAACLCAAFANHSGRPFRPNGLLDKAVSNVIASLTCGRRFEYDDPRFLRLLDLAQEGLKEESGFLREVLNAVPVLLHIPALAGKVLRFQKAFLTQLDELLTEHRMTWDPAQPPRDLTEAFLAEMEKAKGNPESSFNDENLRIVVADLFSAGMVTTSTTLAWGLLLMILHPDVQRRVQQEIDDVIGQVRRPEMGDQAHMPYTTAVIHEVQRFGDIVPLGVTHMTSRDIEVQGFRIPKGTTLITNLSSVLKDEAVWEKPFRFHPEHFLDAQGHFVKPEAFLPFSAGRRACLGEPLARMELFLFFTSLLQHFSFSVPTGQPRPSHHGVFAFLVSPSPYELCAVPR
# Calcium and integrin-binding protein 1 (Homo sapiens), sequence (Q99828 whole entry, looked up): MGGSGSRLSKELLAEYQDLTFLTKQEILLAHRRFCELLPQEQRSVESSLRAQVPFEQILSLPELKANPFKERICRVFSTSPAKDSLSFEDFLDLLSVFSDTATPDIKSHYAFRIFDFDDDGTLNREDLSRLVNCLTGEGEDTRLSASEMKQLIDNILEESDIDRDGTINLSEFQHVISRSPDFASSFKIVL
structure (smiles),measurement,setting,value
CCc1nc(N)nc(N)c1-c1ccc(Cl)cc1,Potency,[1],14.1 µM (active)
Cc1c(OCC(F)(F)F)ccnc1CS(=O)c1nc2ccccc2[nH]1 (stereo unspecified),Potency,[2],inactive
Cc1cc(SCc2sc(-c3ccc(C(F)(F)F)c(F)c3)nc2C)ccc1OCC(=O)O,Potency,[3],inactive
same,outcome,[4],inactive
same,Potency,[1],inactive
same,Potency,[2],inactive
C#CCOC(C(=O)OCCN(C)C)(c1ccccc1)c1ccccc1,Potency,[5],inactive
same,Potency,[3],inactive
same,Potency,[6],inactive
same,Potency,[7],1.55 µM (active)
same,Potency,[8],0.776 µM (active)
COC(=O)Nc1nc2ccc(C(=O)c3cccs3)cc2[nH]1,Potency,[9],0.215 µM (active)
same,Potency,[1],inactive
same,"activity change, negative = inhibition",[2],-61.3%
COC1(CS(=O)c2ccccc2)CCN(CCc2c[nH]c3ccc(F)cc23)CC1 (stereo unspecified),Potency,[3],inactive
same,outcome,[4],inactive
Cc1sc2c(c1C)C(c1ccc(Cl)cc1)=N[C@@H](CC(=O)OC(C)(C)C)c1nnc(C)n1-2,Potency,[3],inactive
same,Potency,[7],inactive
same,Potency,[8],10.7 µM (active)
same,Potency,[1],inactive
same,"activity change, negative = inhibition",[2],-18.3%
N[C@@H](Cc1ccc(Oc2cc(I)c(O)c(I)c2)c(I)c1)C(=O)O,Potency,[5],inactive
same,outcome,[4],inactive
same,Potency,[6],inactive
same,Potency,[7],19.5 µM (active)
same,Potency,[8],3.89 µM (active)
C[C@@H]1[C@@H](C(=O)C[C@H]2O[C@@H]3O[C@]4(C)CC[C@@H]5[C@H](C)CC[C@@H]([C@H]2C)[C@@]35OO4)O[C@@H]2O[C@]3(C)CC[C@H]4[C@H](C)CC[C@@H]1[C@@]24OO3,Potency,[3],inactive
same,outcome,[4],inactive
CN1C(=S)CN=C(c2ccccc2)c2cc(Cl)ccc21,Potency,[5],inactive
same,Potency,[3],inactive
same,Potency,[6],inactive
same,Potency,[8],12.3 µM (active)
COc1c(C)c2c(c(O)c1C/C=C(\C)CCC(=O)OCCN1CCOCC1)C(=O)OC2,Potency,[9],0.0764 µM (active)
same,"activity change, negative = inhibition",[2],-45.8%
CNC(=O)c1ccc(N2C(=S)N(c3ccc(C#N)c(C(F)(F)F)c3)C(=O)C23CCC3)cc1F,Potency,[3],inactive
same,Potency,[7],inactive
same,Potency,[8],16.9 µM (active)
same,Potency,[1],inactive
same,"activity change, negative = inhibition",[2],-17.3%
N[C@@H](Cc1cc(I)c(Oc2cc(I)c(O)c(I)c2)c(I)c1)C(=O)O,Potency,[1],inactive
Cc1ccc(-n2nc(C(C)(C)C)cc2NC(=O)Nc2ccc(OCCN3CCOCC3)c3ccccc23)cc1,Potency,[1],inactive
same,"activity change, negative = inhibition",[2],-13.7%
Cn1ccc2cc3c(cc21)CCN3C(=O)Nc1cccnc1,Potency,[1],inactive
same,"activity change, negative = inhibition",[2],-18.3%
COc1cc([C@@H]2c3cc4c(cc3[C@H](O)[C@H]3COC(=O)[C@H]23)OCO4)cc(OC)c1OC,"activity change, negative = inhibition",[2],-79.7%
COc1cccc2c1C(=O)c1c(O)c3c(c(O)c1C2=O)C[C@@](O)(C(=O)CO)C[C@@H]3O[C@H]1C[C@H](N)[C@H](O)[C@H](C)O1,Potency,[9],0.192 µM (active)
same,Potency,[1],inactive
same,"activity change, negative = inhibition",[2],-93.7%
CNC(=O)N1N=C(c2ccc(N)cc2)c2cc3c(cc2CC1C)OCO3 (stereo unspecified),Potency,[3],inactive
same,outcome,[4],inactive
same,Potency,[7],inactive
same,Potency,[8],1.51 µM (active)
O=c1oc2ccccc2c(O)c1C(CC(O)c1ccc(-c2ccc(Br)cc2)cc1)c1ccccc1 (stereo unspecified),Potency,[5],inactive
same,Potency,[8],4.36 µM (active)
CC1=C2C[C@@H]3[C@@H](CC=C4C[C@@H](O)CC[C@@]43C)[C@@H]2CC[C@]12O[C@H]1C[C@H](C)CN[C@H]1[C@H]2C,Potency,[3],inactive
same,outcome,[4],inactive
O[C@@H](CNC[C@H](O)[C@H]1CCc2cc(F)ccc2O1)[C@@H]1CCc2cc(F)ccc2O1,Potency,[2],22.4 µM (active)
CC(C)Oc1ccc2c(=O)c(-c3ccccc3)coc2c1,Potency,[1],inactive
same,Potency,[2],inactive
CN(C)CCN(C)CCc1ccc(Cl)c(Cl)c1,Potency,[3],inactive
same,Potency,[1],inactive
CCCN1CCC[C@@H]2Cc3nc(N)ncc3C[C@H]21,Potency,[10],inactive
same,Potency,[3],inactive
same,Potency,[6],inactive
same,Potency,[7],9.77 µM (active)
same,Potency,[8],inactive
CC[C@@H](CO)NC(=O)[C@@H]1C=C2c3cccc4c3c(cn4C)C[C@H]2N(C)C1,outcome,[11],inactive
same,Potency,[10],44.7 µM (active)
same,Potency,[3],44.7 µM (active)
same,Potency,[6],inactive
same,Potency,[7],12.3 µM (active)
COc1cc2c(N3CCN(C(=O)Nc4ccc(OC(C)C)cc4)CC3)ncnc2cc1OCCCN1CCCCC1,Potency,[1],inactive
COc1ccc(Cc2nccc3cc(OC)c(OC)cc23)cc1OC,Potency,[5],inactive
same,Potency,[3],inactive
same,Potency,[6],inactive
same,Potency,[7],4.9 µM (active)
same,Potency,[8],9.77 µM (active)
same,Potency,[1],7.94 µM (active)
C[C@@H]1[C@@H](CC(C[C@H]2O[C@@H]3O[C@]4(C)CC[C@@H]5[C@H](C)CC[C@@H]([C@H]2C)[C@@]35OO4)C[S+](=O)([O-])c2ccc(COC(=O)N(C)C)cc2)O[C@@H]2O[C@]3(C)CC[C@H]4[C@H](C)CC[C@@H]1[C@@]24OO3 (stereo partly specified),Potency,[3],inactive
same,outcome,[4],inactive
C=CC(=O)Nc1cc2c(Nc3ccc(F)c(Cl)c3)ncnc2cc1OCCCN1CCOCC1,Potency,[1],35.5 µM (active)
COc1cc(NCc2ccc3nc(N)nc(N)c3c2C)cc(OC)c1OC,Potency,[1],11.2 µM (active) and 1.12 µM (active)
same,Potency,[2],2.82 µM (active)
C[C@@H](NCCCc1cccc(C(F)(F)F)c1)c1cccc2ccccc12,Potency,[2],20 µM (active)
CCC(=O)C(CC(C)N(C)C)(c1ccccc1)c1ccccc1 (stereo unspecified),Potency,[3],inactive
same,Potency,[12],inactive
same,Potency,[13],35.5 µM (active)
same,Potency,[7],0.898 µM (active)
same,Potency,[8],inactive
Cn1cnc2c(F)c(Nc3ccc(Br)cc3Cl)c(C(=O)NOCCO)cc21,Potency,[1],inactive
same,"activity change, negative = inhibition",[2],-32.9%
